Source: PubChem BioAssay
ROC1-CUL1 inh – human ROC1-CUL1 E3 ligase inhibition | P62877+Q13616 | in vitro K48 di-Ub FRET, acceptor:donor ratio, 45 min | inhibition, % at 10 µM | hit rate 0.6% among 140,000 | AID 1347404; in the data active = inhibition above about 25%
Target sequence (P62877 whole entry, looked up): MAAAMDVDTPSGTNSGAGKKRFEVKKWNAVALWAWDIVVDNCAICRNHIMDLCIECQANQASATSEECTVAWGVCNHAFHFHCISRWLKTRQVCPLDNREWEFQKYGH
Target sequence (Q13616 whole entry, looked up): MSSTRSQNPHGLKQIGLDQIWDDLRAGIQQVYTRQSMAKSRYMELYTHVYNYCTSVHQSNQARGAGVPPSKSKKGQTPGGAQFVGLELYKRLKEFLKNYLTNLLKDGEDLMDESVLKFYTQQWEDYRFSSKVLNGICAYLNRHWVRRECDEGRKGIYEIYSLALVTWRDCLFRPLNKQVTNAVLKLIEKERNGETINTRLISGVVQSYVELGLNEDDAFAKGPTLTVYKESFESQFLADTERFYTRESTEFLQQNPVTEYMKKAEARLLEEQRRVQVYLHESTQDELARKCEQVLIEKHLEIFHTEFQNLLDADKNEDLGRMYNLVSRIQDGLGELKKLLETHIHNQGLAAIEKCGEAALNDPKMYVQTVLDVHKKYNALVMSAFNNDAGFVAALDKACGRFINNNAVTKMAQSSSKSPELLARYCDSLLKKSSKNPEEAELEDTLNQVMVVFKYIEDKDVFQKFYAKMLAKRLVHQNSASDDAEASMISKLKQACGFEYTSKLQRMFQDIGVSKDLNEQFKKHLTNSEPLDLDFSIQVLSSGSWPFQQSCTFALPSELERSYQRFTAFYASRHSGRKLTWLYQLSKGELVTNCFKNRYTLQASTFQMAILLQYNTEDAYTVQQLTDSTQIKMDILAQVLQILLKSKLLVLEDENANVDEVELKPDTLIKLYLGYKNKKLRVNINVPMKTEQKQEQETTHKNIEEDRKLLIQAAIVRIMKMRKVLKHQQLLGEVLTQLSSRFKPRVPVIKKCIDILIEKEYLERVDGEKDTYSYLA
Of the large screens only hits and unclear results are named; the others gave an inactive call. This excerpt belongs to a sample that is enriched for hits.

CCOC(=O)C1=NN(c2ccc(C)cc2)C2(S1)S/C(=C/c1cccs1)C(=O)N2c1ccccc1 (configuration not stated)	none
Cc1ccc(S(=O)(=O)c2nnn3c2nc(NCc2ccc(F)cc2)c2sccc23)cc1	none
Cc1ccccc1N1C(=O)/C(=C/c2cc(Cl)cc(Cl)c2O)C(=O)NC1=S	none
COc1ccccc1CC(=O)N1CCN(c2ccc([N+](=O)[O-])cc2)CC1	none
COc1cc(/C=C2\C(=O)NC(=S)N(c3ccccc3F)C2=O)c(Br)cc1O	none
Nc1ccc2c(c1)C(=O)N(CCC(=O)O)C2=O	none
CCOc1ccc(/C=C2\C(=O)NC(=S)N(c3cccc(C)c3C)C2=O)cc1	none
COc1cccc(-c2nc(SCC(=O)N3CCc4ccccc43)c3c(=O)n(C)c(=O)n(C)c3n2)c1	none
O=C(Nc1ccc2nc(SCC(=O)N3CCCC3)sc2c1)c1cccc(Cl)c1	none
OCc1sc2cccc(Cl)c2c1Cl	none
COc1cc(/C=C2\C(=O)N(c3ccccc3Cl)N=C2C)cc(I)c1O	ROC1-CUL1 inh 77.7
COC(=O)c1ccccc1NC(=O)COc1ccc(C2CCCCC2)cc1	none
CCN=C1CC=CC=C(C(=O)/C=C/c2ccc(Cl)c(Cl)c2)C1=O	ROC1-CUL1 inh 62
O=c1[nH]cccc1-c1ccc[nH]c1=O	none
O=S(=O)(c1ccccc1)c1nnn2c1nc(NCc1ccc(Cl)cc1)c1sccc12	none
COc1ccc2c(c1)c1c(c(=O)n(Cc3ccccc3)c(=O)n1CC(=O)Nc1ccc(C)cc1C)n2C	none
CCCn1nnc(-c2ccc(OC)c(OCC)c2)n1	none
CC1N(C)c2cccc3cccc(c23)N1C	none
COc1cc(C=C2C(=O)c3ccccc3C2=O)cc(Br)c1OCC(=O)O	ROC1-CUL1 inh 76
CC(=O)N1/C(=C/c2ccc(O)cc2)C(=O)c2ccccc21	ROC1-CUL1 inh 60
CCOc1ccc(-c2cn3c(n2)sc2cc(C(=O)NCCCN4CCCCCC4)ccc23)cc1	ROC1-CUL1 inh 42.4
O=S(=O)(O)SCCN1CCc2ccccc21	ROC1-CUL1 inh 28
CSc1ccc(C2N(c3ccc(C)cc3)CCN2c2ccc(C)cc2)cc1	none
COc1ccc(/C=C(\C)c2ccc(OC)cc2)cc1	none
COc1cc(C(c2c(C)[nH][nH]c2=O)c2c(C)[nH][nH]c2=O)ccc1OC(=O)c1ccc(Cl)cc1Cl	none
CC1=NN(c2nc(-c3ccc(Br)cc3)cs2)C(=O)C1N=Nc1cccc(O)c1 (configuration not stated)	none
COc1ccc(C(=O)Oc2c(Sc3ccc(C)cc3)c(C)nn2C(C)(C)C)cc1OC	none
CN1C(=O)c2ccccc2C(O)c2ccccc21 (configuration not stated)	none
COc1ccc(C2C(C#N)C(=N)SC(=N)C2C#N)cc1OC (configuration not stated)	none
CC(C)CCNC(=O)/C=C/c1ccc(Cl)c(Cl)c1	none
O=C1NC(=S)N(c2ccccc2)C(=O)/C1=C\c1ccc(-c2ccc(F)cc2)o1	none
Cc1ccc(N2C(=O)/C(=C/c3cccn3-c3ccc(N(C)C)cc3)C(=O)NC2=S)cc1C	ROC1-CUL1 inh 34.7
CN=C1CC=C(Br)C=C(C(=O)/C=C/c2ccc(C#N)cc2)C1=O	none
N#Cc1cc([N+](=O)[O-])ccc1Sc1nc(N)cc(N)n1	none
CCS(=O)(=O)N1CCCC(C(=O)Nc2ccc(Br)cc2F)C1 (configuration not stated)	none
COCC(=O)Oc1c(Sc2ccc(C)cc2)c(C)nn1C(C)(C)C	ROC1-CUL1 inh 58.7
Cc1ccc(C)c(N2CCN(C(=O)C3CCN(c4nc5ccc(C)cc5[nH]4)CC3)CC2)c1	none
O=C1Nc2ccccc2C1C=NCc1ccccc1 (configuration not stated)	none
O=C1NN(c2ccc(Cl)cc2)C(=O)/C1=C\c1ccc(F)cc1	ROC1-CUL1 inh 38
CCOC(=O)c1c2c(n(C)c1CNC(C)C)C(=O)C(=O)c1ccc(Br)cc1-2	ROC1-CUL1 inh 97.9
O=C(CN1CCN(c2ccccc2F)CC1)Nc1ccccc1Cl	none
CCCCN(C)c1ncnc2ccc(I)cc12	none
Cc1ccc(CC2(CCC(=O)N(C)Cc3csc(-c4cccs4)n3)CCC(=O)N2)cc1 (configuration not stated)	none
N#C/C(=C/C(=O)c1ccccc1)c1ccc([N+](=O)[O-])o1	ROC1-CUL1 inh 85
CN(C(=S)NC(=O)c1ccccc1Br)c1ccccc1	none
Cc1ccccc1Nc1c(-c2c[nH]c3ccccc23)nc2ccc(Cl)cn12	none
O=C(O)c1c2c(nc3ccc(S(=O)(=O)N4CCC(C(=O)NCc5ccc(Cl)cc5)CC4)cc13)CCCC2	none
O=C(/C=C/c1ccc2c(c1)OCO2)Sc1ccc(Cl)cc1	none
Cc1ccc(N2C(=O)/C(=C\c3ccc(-c4ccc(Br)cc4[N+](=O)[O-])o3)C(=O)N(c3ccccc3)C2=S)cc1C	ROC1-CUL1 inh 56
O=C1/C(=C/c2ccc(O)cc2)CS(=O)(=O)c2ccccc21	none
CC1(C)CC(=O)/C(=C\c2ccccc2)C(C)(C)N1	ROC1-CUL1 inh 25.0
Cc1c(C(c2ccc(O)c(Cl)c2)c2c(C)n(C)n(-c3ccccc3)c2=O)c(=O)n(-c2ccccc2)n1C	none
CC(C)(C)C1CCc2onc(C(=O)Nc3sc4c(c3C(N)=O)CCCC4)c2C1 (configuration not stated)	none
C#CCSc1nc2ccccc2c2nc(C)nn12	none
O=C1NC(=S)N(c2cccc(Br)c2)C(=O)/C1=C/c1cc(Br)c(O)c(Br)c1	none
O=C(CN1CCCC1)NCC1(c2ccccc2)CCCC1	none
CC(=O)Nc1ccc2occc2c1	none
COc1ccccc1Nc1nn2c(=O)c3ccc(C(=O)N4CCC(C)CC4)cc3nc2s1	none
CCSc1nnc(NC(=O)OC)s1	none
O=S(=O)(/C=C/c1ccccc1)c1ccc(Cl)cc1Cl	none
O=C1NN(c2cccc(Cl)c2)C(=O)/C1=C/c1ccc(Br)cc1	ROC1-CUL1 inh 60
Cc1nn(C)c(C)c1CCC(=O)NCc1nc(-c2ccc(NC(=O)Cc3ccccc3)cc2)oc1C	ROC1-CUL1 inh 39
CCOc1cc(/C=C2\SC(=Nc3ccc(Cl)cc3)NC2=O)cc(Cl)c1OCC(=O)O	ROC1-CUL1 inh 96
CCN1CCN(C(c2ccccc2)C2C(=O)C=C(C)N(CCOC)C2=O)CC1 (configuration not stated)	none
Cc1ccc(NC(=S)Nc2ccc3nsnc3c2)cc1	ROC1-CUL1 inh 66.0
COc1ccc(S(=O)(=O)N=C2C=C(Sc3ccc(C)cc3)C(=O)c3ccccc32)cc1	none
COCCOc1ccc(C(=O)NC2CCCC2)cc1Br	none
